Source: PubChem BioAssay
TWEAK Fn14 block: blocks TWEAK-Fn14 interaction in a reporter cell assay. TWEAK-stimulated Fn14 reporter cells, luciferase luminescence, 8 h. inhibition, % at 10 µM. 360,000 tested, 2% active. AID 1159606; in the data active means inhibition above about 50%
PAX8 reporter: PAX8 transcriptional activity inhibition; 360,000 tested, 1.2% active; inhibition, % at 12.6 µM; RMG-I TPO-luciferase reporter, SteadyGlo, 24 h; AID 652154;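 active means mean replicate inhibition at least 60% with every replicate also reaching 60%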;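 further: luciferase light reporting Pax8 driven TPO promoter activity; plate controls were median of neutral control wells for no effect and mitoxantrone controls for full effect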
LMP1 NFkB inh: Epstein-Barr LMP1 NF-kappaB reporter inhibition; inhibition, % at 12.5 µM; LMP1-induced NF-kappaB luciferase reporter cells, luminescence; AID 504558; 350,000 tested, 0.69% active; in the data active means inhibition above about 41%;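 further: 0% = neutral control wells and 100% = reference inhibitor control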
TROY signal inh: blocks TROY-dependent signaling in reporter cells; Q293 LMP1-TROYcd NF-kB luciferase reporter, 4 h; inhibition, % at 10 µM; 360,000 tested, 0.98% active; AID 1347056;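 active means compounds whose plate-normalised and pattern-corrected inhibition of the luciferase reporter signal at the single screening dose is 50% or more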
EWS-Fli inh: inhibitors of EWS/Fli oncoprotein transcriptional activity | A673 NR0B1-luciferase reporter, viability-normalised | inhibition, % at 12.6 µM | 350,000 tested, 0.67% active | AID 651661;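 active means mean inhibition of at least 50% after viability correction, with every replicate also passing that limit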;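 further: firefly luciferase signal divided by Alamar Blue viability fluorescence both relative to DMSO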
LGR2 antag: inhibitors of bursicon-induced Drosophila LGR2 receptor cAMP signaling; inhibition, % at 9.99 µM; HEK293 LGR2, CRE-luciferase, bursicon-stimulated, 4 h; 380,000 tested, 0.35% active; AID 720647;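 active means drop in luminescence signal, shown as inhibition above about 50% in the replicate tests, limit read from the data, passing the limit was not always enough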;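 further: agonist challenge used bursicon conditioned medium at about half maximal strength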
* marks the source's active call; other numbers are inactive results. Hits are enriched below; roughly 3.1% of the tested compounds scored in any of these assays.

For Cc1cccc(Cn2c(Cc3ccccc3)nc3ccccc32)c1 the results were TWEAK Fn14 block -43, PAX8 reporter 69*, LMP1 NFkB inh 8, TROY signal inh -2, EWS-Fli inh 11 and LGR2 antag -3.
`CO[C@@H]1CN(C)C(=O)c2ccc(NC(=O)C3CCOCC3)cc2OC[C@H](C)NC[C@H]1C` gave EWS-Fli inh -1 and LGR2 antag 5.
C[C@@H]1CN([C@H](C)CO)C(=O)c2cc(NC(=O)Cc3ccccc3)ccc2O[C@@H](C)CCCCO[C@@H]1CN(C)Cc1ccc(C(F)(F)F)cc1 was read as PAX8 reporter 87*, EWS-Fli inh -3 and LGR2 antag 23.
CC(=O)Nc1ccc(C(=O)Nc2ccc3c(c2)OCCO3)cc1 was read as TWEAK Fn14 block 24, PAX8 reporter -60, TROY signal inh -21, EWS-Fli inh 1 and LGR2 antag -16.
`COc1ccc2nc(NC(=O)c3ccoc3C)sc2c1` gave TWEAK Fn14 block 59*, LMP1 NFkB inh -10, TROY signal inh -6, EWS-Fli inh 8 and LGR2 antag 48.
CCCC#Cc1cnc2c(c1)C(=O)N([C@H](C)CO)C[C@@H](C)[C@H](CN(C)C(=O)CN1CCOCC1)O2 was read as EWS-Fli inh -8 and LGR2 antag -8.
O=C(NCCc1c[nH]c2ccccc12)OCCCCOC(=O)NCCc1c[nH]c2ccccc12 was read as TWEAK Fn14 block 74*, PAX8 reporter 47, LMP1 NFkB inh -6, TROY signal inh 71*, EWS-Fli inh 30 and LGR2 antag 84*.
`C[C@H](CO)N1C[C@H](C)[C@@H](CN(C)CC2CCCCC2)OCCCC[C@H](C)Oc2ccc(NC(=O)Nc3ccc(C(F)(F)F)cc3)cc2C1=O` gave PAX8 reporter 14, EWS-Fli inh 60* and LGR2 antag -3.
`C[C@@H]1CCCCO[C@H](CN(C)C(=O)Nc2ccc(C(F)(F)F)cc2)[C@@H](C)CN([C@@H](C)CO)C(=O)c2cc(NS(=O)(=O)c3ccc(Cl)cc3)ccc2O1` gave PAX8 reporter 92*, EWS-Fli inh 0 and LGR2 antag 4.
Screening COc1cc(-c2noc(C)c2/C=C/c2cccc([N+](=O)[O-])c2)cc(OC)c1OC returned TWEAK Fn14 block 11, PAX8 reporter 59, LMP1 NFkB inh 28, TROY signal inh 23, EWS-Fli inh 54* and LGR2 antag 22.
N#Cc1ccc(NC(=O)CSc2cn[nH]n2)cc1 was read as TWEAK Fn14 block 90*, PAX8 reporter -19, LMP1 NFkB inh -2, TROY signal inh -3, EWS-Fli inh -5 and LGR2 antag 8.
Screening C[C@@H]1CN([C@@H](C)CO)C(=O)c2cc(NC(=O)c3ccccc3)ccc2O[C@@H](C)CCCCO[C@H]1CN(C)C(=O)c1ccccc1 returned PAX8 reporter 20 and LGR2 antag 1.
Screening COc1ccc(S(=O)(=O)N[C@@H]2C=C[C@H](CC(=O)NCCc3ccncc3)O[C@@H]2CO)cc1 returned LGR2 antag 8.
C[C@H](NC(=O)C[C@@H]1C[C@@H]2c3cc(NC(=O)c4cccnc4)ccc3O[C@@H]2[C@H](CO)O1)c1ccccc1 was read as PAX8 reporter -2, EWS-Fli inh 7 and LGR2 antag 12.
`COc1ccc(C#Cc2ccc3c(c2)[C@@H]2[C@@H](CCN2C(=O)NC(C)C)[C@@H](CO)N3C)cc1` gave PAX8 reporter -34, EWS-Fli inh -4 and LGR2 antag -1.
Screening FC(F)(F)c1cccc(N2CCN(c3ccc4nnc(-c5ccccc5)n4n3)CC2)c1 returned TWEAK Fn14 block -28, LMP1 NFkB inh -2 and TROY signal inh -9.
For N#CCSc1nc2sc3c(c2c(=O)n1C1CCCCC1)CCCC3 the results were TWEAK Fn14 block 58*, LMP1 NFkB inh -9 and TROY signal inh 39.
CC(C(Sc1ccccc1N)c1ccccc1)[N+](=O)[O-] (stereo not drawn) was read as TWEAK Fn14 block -25, PAX8 reporter -66, LMP1 NFkB inh 5, TROY signal inh 55* and EWS-Fli inh -1.
`COc1ccc(-c2cc(C(=O)Nc3sc4c(c3C#N)CCCC4)c3ccccc3n2)cc1` gave TWEAK Fn14 block -18, PAX8 reporter 35, LMP1 NFkB inh 9, TROY signal inh -12, EWS-Fli inh -2 and LGR2 antag 1.
CCCNC(=O)N1CC2(CCN(C(=O)CC)CC2)c2c(n(C)c3cc(OC)ccc23)[C@H]1CO was read as EWS-Fli inh -1 and LGR2 antag -8.
Cc1ccccc1S(=O)(=O)N1[C@H](C#N)[C@H](c2ccc(C#CC3CCCCC3)cc2)[C@H]1CO was read as PAX8 reporter -28, EWS-Fli inh 36 and LGR2 antag 76*.
For COc1ccc2c3c([nH]c2c1)[C@H](CO)N(C(=O)Nc1ccc(F)cc1)CC31CCN(Cc2cc(F)ccc2F)CC1 the results were EWS-Fli inh -4 and LGR2 antag 20.
Screening CCOc1ccc(Nc2nc(N)nc(CN3CCN(c4ccccc4F)CC3)n2)cc1 returned TWEAK Fn14 block 20, PAX8 reporter -22, LMP1 NFkB inh 4, TROY signal inh 17, EWS-Fli inh -6 and LGR2 antag 1.
CC12CCC3C(CCC4CC(O)CCC43C)C1CC(O)C2 (stereo not drawn) was read as TWEAK Fn14 block 26, PAX8 reporter -1, LMP1 NFkB inh 0, TROY signal inh 26, EWS-Fli inh -6 and LGR2 antag 8.
For COc1ccc2c3c(n(C)c2c1)[C@H](CO)N(C(=O)Cc1ccccn1)CC31CCN(CC2CCCCC2)CC1 the results were EWS-Fli inh 4 and LGR2 antag -7.
For CCN(CC)C(=O)CSc1n[nH]c(=S)n1N the results were TWEAK Fn14 block 84*, PAX8 reporter 5, LMP1 NFkB inh -5, TROY signal inh 7, EWS-Fli inh -3 and LGR2 antag -4.
For Cc1cc(C(=O)CSc2nnc(-c3ccco3)o2)c(C)n1-c1ccc2c(c1)OCCO2 the results were TWEAK Fn14 block 42, LMP1 NFkB inh 14 and TROY signal inh 15.
For CC(C)(C)n1ncc2c(=O)n(CC(=O)NCc3ccccc3)cnc21 the results were TWEAK Fn14 block 84*, LMP1 NFkB inh 20 and TROY signal inh 45.
